Measurements taken from paper PMC5540273 (PLoS ONE, 2017).

Test system: MERTK
Settings: concentration: 1 μM, replicates: in singlicate; n = 1
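Further: KINOMEscan kinase panel screen.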

SMILES	%Inh
CN(c1ccc2c(c1)nc(NCc1ccccc1)n2C)c1ccnc(Nc2ccc(CS(C)(=O)=O)cc2)n1.Cl [GW811603]	36%
CCOc1nccc(-c2c(-c3ccc(F)cc3)ncn2C2CCNCC2)n1 [SB-249175]	18%
CC(C)(C)c1ccc(C(=O)Nc2cn3cc(-n4ccnc4)ccc3n2)cc1	0%
CNc1nccc(-c2ccc3c(N)n[nH]c3c2)n1 [GSK2206003]	21%

Test system: MET
Settings: concentration: 1 μM, replicates: in singlicate; n = 1

SMILES	%Inh
CN1CCN(Cc2ccc(NC(=O)Nc3ccc(N(C)c4ccnc(Nc5ccc(CS(C)(=O)=O)cc5)n4)cc3)cc2)CC1.Cl [GW827654]	67%
COc1ccc(C)c(Nc2ccnc(Nc3ccc(-c4cnc[nH]4)cc3)n2)c1.Cl [GW784041]	15%
Cc1ccc(NC(=O)c2ccnc(N3CCCCC3)c2)cc1-c1ccc(C(=O)NCC2CC2)cc1 [GW775610]	0%
CC(C)NCC(Cc1ccccc1)NC(=O)c1cc(Br)c(-c2ccnc3[nH]ccc23)s1.Cl.Cl (centres unmarked) [GSK1383281]	17%
N#Cc1cnc2cc(-c3cnc(CNCCN4CCOCC4)s3)ccc2c1Nc1ccc(Oc2ccccc2)cc1 [GW664114]	7%
O=C1NC(=O)C(c2ccccc2Cl)=C1Nc1cccc(Cl)c1 [SB-342409]	0%
COc1cc(Nc2ccnc3cc(-c4ccncc4)ccc23)cc(OC)c1OC.Cl [GW494610]	13%
O=C(Nc1n[nH]c2nc(-c3cccc(O)c3)ccc12)C1CC1 [SB-711805]	0%
COC(=O)Nc1nc2ccc(Oc3ccc(NC(=O)Nc4cc(C(F)(F)F)ccc4F)cc3)cc2[nH]1.Cl [GW654607]	88%
Cc1ccc(O)cc1Nc1ccnc2ccc(C(C)(C)C)cc12 [GW856805]	0%
O=C(Nc1n[nH]c2nc(-c3ccccc3)ccc12)C1CC1 [SB-708999]	0%
Fc1cc(Cl)ccc1Nc1ccnc2cc(-c3ccc(CN4CCOCC4)o3)ccc12 [GW560109]	51%
Cc1ccc(Nc2ccnc(Nc3ccc(C)c(F)c3)n2)cc1O.Cl [GW582868]	0%
COc1ccc(NC(=O)c2ccoc2)cc1-c1ccc(C(=O)NCC2CC2)cc1 [GW810437]	0%
Cn1cc(-c2cnc(N)c3c(-c4ccc5c(c4)CCN5C(=O)Cc4ccccc4)csc23)cn1 [GSK2593074]	79%
Cc1ccc(NC(=O)c2ccc(Cl)c(Cl)c2)cc1-c1ccc(C(=O)Nc2ccncc2)cc1 [GSK1398460]	0%
Cl.O=C(Nc1ccc(Oc2ccc3[nH]c(NC(=O)c4ccco4)nc3c2)cc1)Nc1cc(C(F)(F)F)ccc1F [GW683134]	83%
Nc1ncc(-c2cn[nH]c2)c2scc(-c3ccc4c(c3)CCN4C(=O)Cc3ccccc3)c12 [GSK2593067]	77%
O=C(O)C(F)(F)F.O=c1[nH]ccc2nc(N[C@@H]3CCNC3)nc(Nc3ccc4c(c3)S(=O)(=O)CC4)c12 [GSK2181306]	26%

SMILES	%Inh
COc1ccc(C2=C(Nc3cccc(O)c3)C(=O)NC2=O)cc1 [SB-390766]	0%
CSc1ccc(NC2=C(c3ccc(Cl)cc3)C(=O)NC2=O)cc1 [SB-317658]	0%
Cc1cccc(Nc2nc(N[C@H]3CCCC[C@H]3N)ncc2C(N)=O)c1.Cl [GSK986310]	0%
NCCC(NC(=O)c1cc(Br)c(-c2ccnc3[nH]ccc23)s1)c1ccccc1.O=C(O)C(F)(F)F.O=C(O)C(F)(F)F (centres unmarked) [GSK1307810]	24%
CN(c1ccc(NC(=O)Nc2cccc(Cl)c2)cc1)c1ccnc(N)n1.Cl [GW830707]	1%
Fc1cc(Cl)ccc1Nc1ccnc2cc(-c3ccc(CN4CCSCC4)o3)ccc12 [GW560106]	28%
Cn1cc(-c2ccc3c(c2)CCN3C(=O)Cc2cc(F)cc(F)c2F)c2c(N)ncnc21 [GSK2634140]	68%
CCn1cnc2c(NCc3ccccc3)ncnc21 [SKF-96418]	0%
COC(=O)Nc1nc2ccc(Oc3ccc(CC(=O)Nc4cc(C(F)(F)F)ccc4F)cc3)cc2[nH]1 [GW680903]	0%
Cl.Cl.NCC(NC(=O)c1cc(-c2cccnc2)c(-c2ccnc3[nH]ccc23)s1)c1ccccc1 (centres unmarked) [GSK1323434]	0%
CN(c1ccc(NC(=O)N2CCN(CCCN3CCOCC3)CC2)cc1)c1ccnc(Nc2ccc(CS(C)(=O)=O)cc2)n1.Cl [GW830899]	67%
COc1cccc(-c2nc(-c3ccccc3)[nH]c2-c2ccncc2)c1 [SB-610250]	0%
Cl.Cl.NC(CNC(=O)c1cc(Br)c(-c2ccnc3[nH]ccc23)s1)c1ccccc1 (centres unmarked) [GSK1322949]	22%
O=C(Nc1n[nH]c2cc(-c3cccs3)ccc12)C1CC1 [SB-731284]	0%
CN(c1ccc2c(c1)nc(NCc1ccccc1)n2C)c1ccnc(Nc2ccc(CS(C)(=O)=O)cc2)n1.Cl [GW811603]	46%
CCOc1nccc(-c2c(-c3ccc(F)cc3)ncn2C2CCNCC2)n1 [SB-249175]	0%
CC(C)(C)c1ccc(C(=O)Nc2cn3cc(-n4ccnc4)ccc3n2)cc1	0%
CNc1nccc(-c2ccc3c(N)n[nH]c3c2)n1 [GSK2206003]	0%
